Measured values from PubChem BioAssay (Tox21).
Where “and” joins values, the source holds several entries; their conditions need not be identical. Equal values may be shown once. Records with an inconclusive call do not appear. Where a call stands in place of a potency, no number is given. Some structures have more than one record in an assay (separate samples or runs), and their calls can disagree. Calls of active or inactive are those of the source. Unless noted, calls come from the whole dose curve; as a rule, active = well fitted curve in the direction sought with a large enough effect in the repeat runs; inconclusive = weak or mixed curves; inactive = no such curve, though single readings can be large; an effect the other way counts as inactive or inconclusive.

What was measured:
[1] = qHTS assay to identify small molecule antagonists of the glucocorticoid receptor (GR) signaling pathway - cell viability counter screen (AID 720693); note: nearly all actives have a fitted effect of over 55% in size; note: potency is the fitted concentration of half-maximal effect
[2] = qHTS assay for identifying genotoxic compounds that show differential cytotoxicity against isogenic chicken DT40 cell lines with known DNA damage response pathways - wild type cell line (AID 743012); note: nearly all actives have a fitted effect of over 60% in size; note: potency is the fitted concentration of half-maximal effect
Outline: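 Wild type DT40, 300 cells/well, ~0.5 h settle at 37 C/5% CO2; compounds in DMSO added by pintool; 40 h at 37 C/5% CO2; CellTiter-Glo, 30 min RT; luminescence.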

[3] = qHTS assay for identifying genotoxic compounds that show differential cytotoxicity against isogenic chicken DT40 cell lines with known DNA damage response pathways - Rev3 mutant cell line (AID 743014); note: nearly all actives have a fitted effect of over 55% in size; note: potency is the fitted concentration of half-maximal effect
[4] = qHTS assay for identifying genotoxic compounds that show differential cytotoxicity against isogenic chicken DT40 cell lines with known DNA damage response pathways - Rad54/Ku70 mutant cell line (AID 743015); note: nearly all actives have a fitted effect of over 60% in size; note: potency is the fitted concentration of half-maximal effect
[5] = qHTS assay to identify small molecule antagonists of the androgen receptor (AR) signaling pathway - cell viability counter screen (AID 743033; note: nearly all actives have a fitted effect of over 45% in size; note: potency is the fitted concentration of half-maximal effect)
[6] = target: Androgen receptor (Homo sapiens) (UniProt P10275); test: qHTS assay to identify small molecule agonists of the androgen receptor (AR) signaling pathway (AID 743036; active = well fitted activation curve with a large enough effect in the signal ratio in the repeat runs, with a control signal flat, not every such curve was filed as active; the % refers to the signal ratio)
Chain of Androgen receptor (Homo sapiens) (P10275 whole entry, looked up): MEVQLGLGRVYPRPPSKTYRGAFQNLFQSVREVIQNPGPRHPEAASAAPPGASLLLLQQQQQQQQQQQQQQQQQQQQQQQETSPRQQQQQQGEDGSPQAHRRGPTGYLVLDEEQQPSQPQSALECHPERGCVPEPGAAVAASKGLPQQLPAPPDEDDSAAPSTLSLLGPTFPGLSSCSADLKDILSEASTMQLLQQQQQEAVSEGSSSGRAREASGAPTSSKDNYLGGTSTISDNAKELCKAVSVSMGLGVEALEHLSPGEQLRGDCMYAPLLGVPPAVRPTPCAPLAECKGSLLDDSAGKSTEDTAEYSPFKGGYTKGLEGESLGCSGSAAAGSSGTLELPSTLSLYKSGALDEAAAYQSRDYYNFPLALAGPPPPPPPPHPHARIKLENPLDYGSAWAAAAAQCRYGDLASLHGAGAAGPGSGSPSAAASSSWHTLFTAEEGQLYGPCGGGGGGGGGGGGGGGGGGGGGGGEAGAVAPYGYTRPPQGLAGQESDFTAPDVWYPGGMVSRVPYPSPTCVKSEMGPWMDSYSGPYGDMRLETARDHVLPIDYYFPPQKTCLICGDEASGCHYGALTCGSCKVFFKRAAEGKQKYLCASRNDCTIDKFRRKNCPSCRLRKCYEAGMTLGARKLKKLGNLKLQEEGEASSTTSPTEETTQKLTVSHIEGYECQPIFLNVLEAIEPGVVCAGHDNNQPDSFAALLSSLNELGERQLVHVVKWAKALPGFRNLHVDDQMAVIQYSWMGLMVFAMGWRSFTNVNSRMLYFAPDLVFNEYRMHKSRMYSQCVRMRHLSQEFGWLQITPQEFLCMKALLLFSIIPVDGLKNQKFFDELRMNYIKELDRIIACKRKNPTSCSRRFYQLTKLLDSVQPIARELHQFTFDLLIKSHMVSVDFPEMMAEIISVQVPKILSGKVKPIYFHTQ
Outline: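 Agonist activity was scored by beta-lactamase reporter fluorescence in stably transfected HEK293 cells exposed to compounds for 16 h at 37C and 5% CO2. Substrate loading took 2 h at room temperature.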

[7] = target: Androgen receptor (Homo sapiens) (UniProt P10275); test: qHTS assay to identify small molecule agonists of the androgen receptor (AR) signaling pathway using the MDA cell line (AID 743040; note: nearly all actives have a fitted effect of over 20% in size)
Outline: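 Human breast carcinoma MDA-kb2 reporter cells (MMTV-luc, AR/GR elements) were treated for 16 h at 37C in 0% CO2 following a 5 h settling period. Signal was quantified by ONE-Glo luminescence.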

[8] = qHTS assay to identify small molecule antagonists of the androgen receptor (AR) signaling pathway using the MDA cell line - cell viability counter screen (AID 743041; note: nearly all actives have a fitted effect of over 45% in size; note: potency is the fitted concentration of half-maximal effect)
Outline: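 Same-well cytotoxicity was assessed by CellTiter-Fluor in MDA-kb2 AR-luc cells after 16 h of compound treatment under R1881 agonism.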

[9] = target: Androgen receptor (Homo sapiens) (UniProt P10275); test: qHTS assay to identify small molecule antagonists of the androgen receptor (AR) signaling pathway using the MDA cell line (AID 743042; note: nearly all actives have a fitted effect of over 55% in size; note: potency is the fitted concentration of half-maximal effect)
Outline: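 MDA-kb2 breast carcinoma cells carrying MMTV-luciferase (AR/GR responsive) were co-treated with compounds and the agonist R1881 for 16 h at 37C. Inhibition read as ONE-Glo luminescence; CellTiter-Fluor fluorescence measured in parallel for cytotoxicity.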

[10] = target: Androgen receptor (Homo sapiens) (UniProt P10275); test: qHTS assay to identify small molecule antagonists of the androgen receptor (AR) signaling pathway (AID 743035; active = well fitted inhibition curve with a large enough effect in the signal ratio in the repeat runs, not every such curve was filed as active; the % refers to the signal ratio; note: potency is the fitted concentration of half-maximal effect)
Outline: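 Fluorescence from a beta-lactamase FRET substrate (LiveBLAzer B/G, 2 h, room temperature) measured inhibition of R1881-stimulated signaling in GeneBLAzer AR-UAS-bla HEK293 cells exposed to compound for 16 h at 37C.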

Compound: Clc1ccc2cc3ccccc3cc2c1
- Potency [1]: inactive
- Potency [2]: inactive
- Potency [3]: inactive
- Potency [4]: inactive
- Potency [5]: inactive
- Potency [6]: inactive
- Potency [7]: inactive
- Potency [8]: inactive
- Potency [9]: inactive

Compound: CCc1cc(SCc2sc(-c3ccc(C(F)(F)F)cc3)nc2CN2CCN(c3ccc(OC)cc3)CC2)ccc1OCC(=O)O
- Potency [1]: 49 µM (active)
- Potency [2]: 43.3 µM (active)
- Potency [3]: 61.1 µM (active)
- Potency [4]: 30.6 µM (active)
- Potency [5]: 5.49 µM (active)

Compound: NNc1nc(-c2ccc(N)cc2)cs1
- Potency [1]: inactive
- Potency [2]: 17.2 µM (active)
- Potency [3]: 21.7 µM (active)
- Potency [4]: 10.9 µM (active)
- Potency [5]: inactive

Compound: CN1CCN(CCC(=O)N2c3ccccc3Sc3ccc(C(F)(F)F)cc32)CC1
- Potency [1]: inactive
- Potency [2]: 16.8 µM (active)
- Potency [3]: 13.3 µM (active)
- Potency [4]: 21.1 µM (active)
- Potency [5]: inactive
- Potency [10]: inactive
- Potency [6]: inactive
- Potency [7]: inactive
- Potency [8]: inactive
- Potency [9]: inactive

Compound: Nc1ccc(N)c2ccccc12
- Potency [1]: 21.8 µM (active)
- Potency [2]: 15.3 µM (active)
- Potency [3]: 5.44 µM (active)
- Potency [4]: 6.85 µM (active)
- Potency [5]: 12.3 µM (active)
- Potency [6]: inactive
- Potency [7]: inactive
- Potency [8]: 43.2 µM (active)
- Potency [9]: 17.2 µM (active)

Compound: CC1=C(/C=C/C(C)=C/C=C/C(C)=C/C=O)C(C)(C)CCC1
- Potency [1]: 24.4 µM (active)
- Potency [2]: 13.6 µM (active)
- Potency [3]: 9.63 µM (active)
- Potency [4]: 12.1 µM (active)
- Potency [5]: 21.8 µM (active)

Compound: COC(=O)C1=C(C)NC(C)=C(C(=O)OCC(C)C)C1c1ccccc1[N+](=O)[O-] (configuration not stated)
- Potency [1]: inactive
- Potency [2]: 5.31 µM (active) and 3.86 µM (active)
- Potency [3]: 10.6 µM (active) and 4.33 µM (active)
- Potency [4]: 8.41 µM (active) and 5.45 µM (active)
- Potency [5]: 43.6 µM (active)

Compound: COc1cccc(N)c1
- Potency [1]: inactive
- Potency [2]: inactive
- Potency [3]: inactive
- Potency [4]: inactive
- Potency [5]: inactive

Compound: C=CC(=O)OCC(CO)(COCC(COC(=O)C=C)(COC(=O)C=C)COC(=O)C=C)COC(=O)C=C
- Potency [1]: 4.31 µM (active)
- Potency [2]: 0.34 µM (active)
- Potency [3]: 0.428 µM (active)
- Potency [4]: 0.303 µM (active)
- Potency [5]: 3.84 µM (active)
- Potency [10]: 1.93 µM (active)
- Potency [7]: inactive
- Potency [9]: 1.07 µM (active)

Compound: CC(C)(C)C(=O)OCOC(=O)C1N2C(=O)CC2S(=O)(=O)C1(C)C (configuration not stated)
- Potency [1]: inactive
- Potency [2]: inactive
- Potency [3]: inactive
- Potency [4]: inactive
- Potency [5]: inactive
- Potency [10]: 6.74 µM (active)
- Potency [6]: inactive
- Potency [7]: inactive
- Potency [8]: inactive
- Potency [9]: inactive

Compound: NNC(=O)c1cccc(C(=O)NN)c1
- Potency [1]: inactive
- Potency [2]: inactive
- Potency [3]: inactive
- Potency [4]: inactive
- Potency [5]: inactive
- Potency [10]: inactive
- Potency [6]: inactive
- Potency [7]: inactive
- Potency [9]: inactive

Compound: CCCCCCCC/C=C\CCCCCCCCOCCO
- Potency [1]: 31.9 µM (active)
- Potency [2]: 5.62 µM (active)
- Potency [3]: 5.62 µM (active)
- Potency [4]: 8.91 µM (active)
- Potency [5]: 22.6 µM (active)

Compound: Cc1[nH]cnc1C[C@H]1CCc2c(C)c3ccccc3n2C1=O
- Potency [1]: inactive
- Potency [2]: 13.3 µM (active) and 26.6 µM (active)
- Potency [3]: 29.8 µM (active) and 21.2 µM (active)

Compound: CC(=O)N1CCN(c2ccc(OC[C@H]3CO[C@](Cn4ccnc4)(c4ccc(Cl)cc4Cl)O3)cc2)CC1
- Potency [1]: inactive
- Potency [2]: 10.6 µM (active) and 3.86 µM (active)
- Potency [3]: 23.7 µM (active) and 4.33 µM (active)
- Potency [4]: 21.1 µM (active) and 6.11 µM (active)
- Potency [5]: inactive and 19.5 µM (active)

Compound: CC[C@@]1(O)C(=O)OCc2c1cc1n(c2=O)Cc2cc3c(CN(C)C)c(O)ccc3nc2-1
- Potency [1]: inactive
- Potency [2]: 1.33 µM (active)
- Potency [3]: 1.19 µM (active)
- Potency [4]: 0.841 µM (active)

Compound: CCOC(=O)/C=C(C)/C=C/C=C(C)/C=C/c1c(C)cc(OC)c(C)c1C
- Potency [1]: inactive
- Potency [2]: 9.44 µM (active)
- Potency [3]: 2.37 µM (active)
- Potency [4]: 6.68 µM (active)
- Potency [5]: inactive

Compound: COc1ccc(CN2CCN(C(c3ccc(F)cc3)c3ccc(F)cc3)CC2)c(OC)c1OC
- Potency [1]: inactive
- Potency [2]: 3.76 µM (active)
- Potency [3]: 5.96 µM (active)
- Potency [4]: 6.68 µM (active)
- Potency [5]: 23.9 µM (active)

Compound: O=C(O)c1cc(O)c2c(c1)C(=O)c1cccc(O)c1C2=O
- Potency [1]: inactive
- Potency [2]: inactive
- Potency [3]: inactive
- Potency [4]: inactive
- Potency [5]: inactive
- Potency [8]: inactive

Compound: O=S1(=O)CC(Cl)(Cl)C(Cl)(Cl)C1
- Potency [1]: 9.77 µM (active)
- Potency [2]: 0.122 µM (active)
- Potency [3]: 0.172 µM (active)
- Potency [4]: 0.154 µM (active)
- Potency [5]: 4.36 µM (active)
- Potency [7]: inactive
- Potency [9]: 2.17 µM (active)

Compound: CC(C)CCCCCCCCCCCCCCC(=O)O
- Potency [1]: inactive
- Potency [2]: inactive
- Potency [3]: inactive
- Potency [4]: inactive
- Potency [5]: inactive
- Potency [8]: inactive

Compound: CSc1cnc(C)cn1
- Potency [1]: inactive
- Potency [2]: inactive
- Potency [3]: inactive
- Potency [4]: inactive
- Potency [5]: inactive
- Potency [8]: inactive
